The values below come from PubChem BioAssay AID1578 (Sanford-Burnham Center for Chemical Genomics, 2009).

“And” between values parts separate entries of the source, which are not always exact repeats. Identical values can stand only once. The whole screen tested about 290,000 compounds, of which about 3,000 (1%) were called active. This excerpt belongs to a sample that is enriched for actives. Values without a mark were called inactive. Cut-off read from the data, not from the text of the source: active = inhibition mostly above about 36% (no sharp cut-off); inactive = mostly below about 34%.

A short description of this experiment: inhibition of NOD1-driven NF-kB reporter – cell-based, luminescence, uHTS, primary screen (AID 1578).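 Note: HEK-293T reporter cells stimulated with the NOD1 agonist gamma-tri-DAP.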 Conditions: NOD1-driven NF-kB luciferase reporter cells, at 4 µM, stronger effect = higher value. In general terms: Reporter assays use an easily measured gene product as a stand-in for the process of interest.
Usually inhibition stands for the relative decrease from the control value, in per cent. In the case of `CCOC(=O)C1=C(COC(=O)/C=C/c2ccccc2Cl)NC(=O)NC1C` (stereo not drawn), the inhibition was -17.4%.

Turning to `COc1cccc(NC(=O)C2CCN(S(C)(=O)=O)CC2)c1`, the inhibition was -30.4%. As for `Fc1ccccc1Sc1ccccc1CNC1=NCCN1`, the figure is 64.4% (active); as for `COC(=O)c1cc(=O)n(Cc2ccc3c(c2)OCO3)c(=Nc2ccc(F)cc2)s1`, 48.7%; as for `COc1cccc(OCC(O)CN2CCN(c3ccccc3)CC2)c1` (stereo not drawn), 2.2% and -2.1%. In the case of `O=C(CSc1c(F)c(F)cc(F)c1F)Nc1ccc(C2SCCS2)cc1`, the inhibition was -7.2%.

As to `C[n+]1c2n(c3ccccc31)N=C(c1ccccc1)CS2`, the inhibition is 5% and 22.1%. As for `Cc1ccccc1C(=O)Nc1c(C)[nH]c(=O)[nH]c1=O`, the inhibition was -1.1%. Consider `Cc1cc(C=C2C(=O)c3ccccc3C2=O)c(C)n1-c1ccccc1`, for which the inhibition is 32.4%. As to `Cc1ccc(C)c(C(=O)CN2C(=O)c3ccccc3C2=O)c1`, the inhibition was 56.5% (active). In the case of `Cc1noc(C)c1C(=O)N1CCCC(N2CCN(c3cccc(C(F)(F)F)c3)CC2)C1` (stereo not drawn), the inhibition was -31.8%. On to `Oc1ccccc1C1Nc2cccc3cccc(c23)N1`, for which the inhibition was 7.9%. As for `CCOc1ccc(N(C(=O)/C=C/C(=O)Nc2cc(C)on2)C(C(=O)NC2CCCC2)c2ccccc2C)cc1` (stereo not drawn), the figure is 52.5%. As for `CCN1CCCC1CNC(=O)C(=O)NC1CC1` (stereo not drawn), the figure is 40.8% (active). With `COC(=O)c1cc(C)nc2c1C(=O)C(=O)C=C2N1CCOCC1` the figure was -6.2%; with `COc1ccc(-c2csc3nc(-c4cccnc4)nc(N4CCC(C(N)=O)CC4)c23)cc1OC`, 23.4%.

Take `C[n+]1cccc2c(Br)ccc([O-])c21`: the inhibition was -5.6%. With `O=C1OCCN1c1c(-c2ccccc2)c(-c2cccs2)nc2c(-c3ccccc3)cccc12` the figure was 66% (active); with `COc1ccc(Br)cc1CNC(=O)CN1C(=O)C(c2ccccc2)Oc2cccnc21` (stereo not drawn), 18.1%. With `CC(C)(C)c1ccc(C(=O)c2c[nH]c(C(=O)NCCCN3CCOCC3)c2)cc1`, the inhibition is -19.7%. With `Clc1ccc(-n2nnc(-c3cccnc3)n2)cc1Cl` the figure was -12.2%; with `CS(=O)(=O)N(Cc1ccc(Cl)cc1)c1ccc(C(=O)NCCC2=CCCCC2)cc1`, 9.1%; with `Oc1c(Br)cc(/C=N/n2c(-c3ccccc3)n[nH]c2=S)c(O)c1Br`, 28.5%.

In the case of `O=C(C[n+]1cc(Br)cc(Br)c1)c1ccc(Cl)cc1`, the inhibition was -7.2%. `COc1cccc(C=Nc2cccnc2)c1O`: the inhibition is -7.3%. With `COc1cc(C(=O)NCc2ccc(-c3nc4ccccc4s3)cc2)cc(OC)c1OC`, the inhibition was -45%. As for `CCCCc1c(C)nc2ccc(Br)cc2c1SCCC#N`, the figure is 19.5%; as for `COc1ccc(-c2nc(CN3CCN(c4cc(C)nc(C)c4)CC3)c(C)o2)c2ccccc12`, -23.4%; as for `Cc1cc(C)c(/C=C(\C#N)C(N)=S)c(C)c1`, 106% (active). With `Cc1ccc(-c2nc(N3CCOCC3)sc2C(=O)N2CCOCC2)cc1` the figure was -12.2%. As for `O=C(c1ccc(S(=O)(=O)N2CCCC2)cc1)N(Cc1ccco1)C1CCS(=O)(=O)C1` (stereo not drawn), the figure is -10.9%; as for `CCOC(=O)c1c(NC(=O)C(=O)N/N=C/c2ccc(OCC)cc2)sc2c1CCCCC2`, -14.4%; as for `O=C(Nc1nc(-c2cccs2)cs1)c1ccc(Cl)s1`, -18.7%. On to `CC[n+]1c(/C=C2\C=C(C)CC(C)(C)C2)sc2ccccc21`, for which the inhibition is 20.8%.

For `CC(C)(C)NC(=O)CN(Cc1ccc2c(c1)OCO2)C(=O)CNC(=O)c1cccs1`, the inhibition was -12.6%.

Regarding `C(=N\n1cnnc1)/c1cccc2ccccc12`, the inhibition was 7.2%. As for `CCOc1ccc(OCC)c(NC(=O)CN2CCN(c3cccc(C)c3)C(C)C2)c1` (stereo not drawn), the figure is 29.9%; as for `COc1ccc(N2CCN(C(=O)CSc3nc4[nH]ncc4c(=O)n3-c3ccc(Br)cc3)CC2)cc1`, 8.7%; as for `Cc1ccccc1Oc1nc2ccccn2c(=O)c1/C=C(\C#N)C(=O)Nc1c(C)n(C)n(-c2ccccc2)c1=O`, -32.9%. With `CC(C)Oc1ccc(Cc2n[nH]c(=S)n2Cc2ccccc2)cc1Cl` the figure was -44.3%; with `COc1ccc(-c2cc3nc(C)cc(-c4ccc(OC)cc4)n3n2)cc1`, 66.8% (active). With `CC(C)CC(NC(=O)C1CCC(C)CC1)C(=O)N1CCN(c2ccccn2)CC1` (stereo not drawn) the figure was 0.1%. With `Cc1ccc(C2=C(O)c3ccccc3C(=O)C2=O)cc1`, the inhibition was -31.4%. With `Cc1onc(-c2ccccc2)c1C(=O)N/N=C(\N)COc1ccc(Cl)cc1` the figure was -17.2%; with `COc1cc2ncnc(NCc3cc(F)ccc3F)c2cc1OC`, 0.3%. On to `N#C/C(=N\Nc1ccc(Cl)cc1)C(=O)c1ccccc1`, for which the inhibition was 66.9%. As for `O=C(O)c1ccc(Sc2nnnn2-c2ccccc2)c([N+](=O)[O-])c1`, the inhibition is -15.3%. As to `CC(C)(C)C(=O)NC1(C(F)(F)F)NC(=O)N(c2ccccc2F)C1=O` (stereo not drawn), the inhibition is 2.6%. For the molecule `Cn1nccc1C(=O)NC1CCCc2c1cnn2-c1cc(F)cc(F)c1` (stereo not drawn), the inhibition was 35.1%. With `C[C@@H](O)C1NC(=O)[C@H](CCCCN)NC(=O)c2cc([N+](=O)[O-])cc(I)c2NCCC[C@@H](C(N)=O)NC1=O` (stereo partly drawn) the figure was -16%; with `CC(=O)N1c2ccccc2C2(C)C(C1(C)C)C2(Cl)Cl` (stereo not drawn), 60.4% (active); with `COc1cc(/C=C2\COC/C(=C\c3ccc(O)c(OC)c3)C2=O)ccc1O`, 0%. On to `CN(c1ncnc(N)c1[N+](=O)[O-])C1CCS(=O)(=O)C1` (stereo not drawn), for which the inhibition is 58% (active). As for `CCc1ccc(N2CC(C(=O)Nc3nc4ccc(S(C)(=O)=O)cc4s3)CC2=O)cc1` (stereo not drawn), the figure is 0.5%.

On to `CN1CCN(NC(=O)C23CC4CC(CC(C4)C2)C3)CC1`, for which the inhibition was -2.4%. Turning to `O=C(COc1ccccc1Cl)NNC(=O)c1cc(S(=O)(=O)N2CCOCC2)ccc1N1CCCC1`, the inhibition was -47.2%. With `CN(NS(=O)(=O)c1ccc(Br)cc1)c1nc(C(F)(F)F)nc2ccccc12` the figure was 31.4% (active); with `COCC(C)n1c(SC(C)C(=O)NC2CCCCC2C)nc2ccccc2c1=O` (stereo not drawn), -27.1%; with `Fc1cccc(CN2CCN(Cc3nc(CCc4ccccc4)no3)CC2)c1`, -21.1%.

On to `O=C(Nc1ccccc1C(F)(F)F)N1CCCCCC1`, for which the inhibition is -17.1%.

`COc1ccccc1-c1noc(CCCC(=O)N2CCOCC2)n1`: the inhibition was -3.7%. With `Cc1ccc(N=Cc2nc(-c3ccc(C)cc3)oc2O)cc1` the figure was 21.9%.

Take `N#Cc1c(N)nc(SCc2ccncc2)c(C#N)c1-c1cccs1`: the inhibition is 61.6%.

For the molecule `Cc1c(C(=O)N2CCCC2)sc(NC(=O)c2ccccc2)c1C#N`, the inhibition is -9.5%.

With `S=c1[nH]c(-c2ccccc2)cn1-c1ccccc1`, the inhibition was -7.1%. With `CCOC(=O)COc1c(Br)cc(C2NC(=O)NC(C)=C2C(C)=O)cc1OC` (stereo not drawn) the figure was -12.4%. As to `NS(=O)(=O)c1ccc(CNC(=O)c2cccnc2Cl)cc1`, the inhibition is -10.3%.

As for `COc1ccc(-n2c(C)cc(/C=C3\SC(=S)NC3=O)c2C)cc1`, the inhibition is -70.7%. For the molecule `CCC(=O)NC(=S)Nc1cccc(Cl)c1N1CCCC1`, the inhibition is 55.9% (active). Consider `COc1cc(/C=N/n2nnnc2Nc2ccccc2)cc(OC)c1OC`, for which the inhibition was -36.9%. In the case of `O=C(N/N=C/c1ccc(O)cc1)c1ccc(NC(=O)c2ccccc2Br)cc1`, the inhibition was -3.3%. As for `Cc1ccc(C(=O)CSc2nnc3ccccn23)c(C)c1`, the figure is 18.8%; as for `NC(=O)C1CCN(c2nc(C3CC3)nc3c2nnn3Cc2ccccc2Cl)CC1`, 10.7%. Consider `Cc1ccc(C(=O)CC(=O)c2ccccc2)cc1`, for which the inhibition was -42.7%. Take `Fc1ccc(-c2nc3nc4ccccc4nc3n2Cc2ccco2)cc1`: the inhibition was -13.7%.

Consider `CCCC(=O)C1=C(O)C(C(=O)OC)C(C)(C)CC1=NCCCCCC(=O)O` (stereo not drawn), for which the inhibition is -12.1%. With `COc1cccc(/C=C2\SC(=S)N(CCCC(=O)Nc3cc(C)on3)C2=O)c1` the figure was -22.5%; with `CCC(=O)Nc1nc2ccccc2n1Cc1ccc(C)cc1`, 31.5%; with `CCOC(=O)c1c(C)oc2c1c(C=NCCO)c(O)c1ccccc12`, -37.2%. As for `CCCCc1oc2ccccc2c1C(=O)c1cc(I)c(OCCN(CC)CC)c(I)c1`, the figure is -7.6%. With `COC(=O)c1sc(SC)c(S(=O)(=O)C(C)C)c1N/N=C(\C#N)S(=O)(=O)c1ccccn1` the figure was -7.4%; with `COc1ccc(CCNC(=S)NC(=O)c2cccc(Cl)c2)cc1OC`, -2.1%; with `CCc1cccc2c(C(=O)COC(=O)c3cccc(S(=O)(=O)N(C)C4CCCCC4)c3)c[nH]c12`, 77.3% (active). For `NS(=O)(=O)c1ccc(CNC(=S)NCc2ccc(F)cc2)cc1`, the inhibition was 14.6%. On to `CCCC(=O)NC(=S)Nc1cccc(NC(=O)c2ccccc2Cl)c1`, for which the inhibition was -18.6%.

`C[n+]1c(/C=C/c2ccc(O)cc2)ccc2ccccc21`: the inhibition is -15.4%. With `O=C(CSc1nc2ccccc2s1)NNC(=S)Nc1ccc(Cl)cc1` the figure was -14.3%; with `O=C(N/N=C/c1ccc([N+](=O)[O-])cc1)c1cccc(N2CCCC2=O)c1`, -9.3%; with `O=C(Nc1cccc(NC(=O)c2cccs2)c1)c1ccc(Br)o1`, -17.2%. With `Cc1ccc(-c2nc3cnccn3c2Nc2ccccc2)o1` the figure was -18.2%; with `CCCC(O)(CCC)C(=O)NN(C(=O)CCl)c1cccc(C)c1`, 75% (active). With `COc1ccc(C(=O)/C=C/C(=O)N(Cc2ccc(F)cc2)C(C(=O)NC2CCCCC2)c2ccncc2)c(O)c1` (stereo not drawn) the figure was -6.1%; with `Nc1ncnc(N(c2ccccc2)C2CCCCC2)c1[N+](=O)[O-]`, 44.6%.
